Results filed as inconclusive are left out. Active and inactive are the calls of the source. Calls follow the shape of the dose curve; as a rule, active = well fitted inhibition curve with a large enough effect; inconclusive = small, poorly fitted or top-dose-only effect; inactive = no such curve, though single readings can be large or run the other way.
test: Confirmatory fluorescence-based thiol-reactive (MSTI) qHTS assay for identification of artifact compounds; conditions: MSTI thiol-reactivity probe, 1 h; series mostly up to 39.2 µM; activity change, negative = inhibition: at the top concentration
Excerpt: PI: Alexander Tropsha Ph.D. UNC Eshelman School of Pharmacy University of North Carolina, Chapel Hill, North Carolina Hits from high-throughput screening (HTS) of chemical libraries are often false positives due to their interference with the assay detection technology. In response to this problem, we generated the largest publicly available library of chemical liabilities and developed a free webtool to predict HTS artifacts, both of which are described herein. More specifically, we generated, curated, and integrated HTS datasets for thiol reactivity, redox activity, and luciferase (firefly and nano) activity. Using these curated datasets, we developed and validated several Quantitative Structure-Interference Relationship (QSIR) models to predict nuisance behavior. […] These models were employed for virtual profiling of the National Center for Advancing Translational Science's (NCATS) in-house library, and 256 compounds for each assay were selected for the experimental validation of nuisance behavior. The BA for these external predictions ranged from 58 to 78% for compounds within the applicability domains of the models. […] The models developed in this study, along with aggregation models previously developed by our group (SCAM Detective) were implemented in "Liability Predictor," an online tool which may be used as part of chemical library design or for triaging HTS hits. Both the models and the curated datasets are publicly available at https://liability.mml.unc.edu/.
PROTOCOL TABLE SEQUENCE No. (e.g., 1, 2, 3, etc.); PARAMETER (e.g., Cells, Incubation, Reagent, etc.); VALUE; DESCRIPTION. 1; Reagent; 4 uL; […]. 2; Compounds and control; 16 nL; Kalypsis pin tool (Wako USA) equipped with a 1536-well pin head. 3; Incubation; 1 hour. 4; Detection; Fluorescence, ViewLux microplate reader, 525 nm excitation, 598 nm emission. NOTES (numbers refer to Sequence numbers above) 1. Assays determining (E)-2-(4-mercaptostyryl)-1,3,3-trimethyl-3H-indol-1-ium (MSTI) reactivity were performed as previously described in the literature with modifications for the quick identification of compounds reacting with thiol. In brief, 4 uL of MSTI or positive control Acetyl-MSTI (final concentrations of 4 uM and 4 uM, respectively) in assay buffer (2% DMSO in 1X PBS pH 7.4) was dispensed into all wells of a 1536-well assay plate (solid-bottom black plate; Greiner Bio One, Monroe, NC). 2. A Wako Pin-tool (Wako Automation, Richmond, VA) was used to transfer 16 nL of compounds (consisting of 7-plates in qHTS format, final concentration range 18.3 nM to 114 uM) or control MLS001163887 (final concentration range 1.22 nM to 40 uM). 3. Plates were centrifuged (121xg, 15 seconds) and incubated for 1 hour at room temperature protected from light. 4. Samples were read for fluorescence (Ex/Em = 525(20)/598(25) nm) on a ViewLux CCD imager (PerkinElmer). Data were normalized to Acetyl-MSTI (0% activity) and MSTI (100% activity) and the resulting percent inhibition data were fitted to a 4-parameter Hill equation using NCATS in-house software.
Potency is read from the fitted curve at half-maximal effect.

Activity change, negative = inhibition, inactive:
Cc1ccc2cccc(NC(=O)c3ccc(-c4cccc([N+](=O)[O-])c4)o3)c2n1 -0.59%
COC(=O)c1ccc(NC(=O)CC2C(=O)N(c3ccccc3)C(=O)N2Cc2cccs2)cc1 (stereo not given) 170%
COc1ccc(NC(=O)Nc2cccc(-c3noc(C)n3)c2)cc1 61.9%
COC(=O)c1c(OCc2ccccn2)cc(=O)n2c1CCN(C(=O)c1n[nH]c3c1CCCC3)CC2 50.9%
O=C1CCCC2=C1C(c1[nH]ncc1Cl)NC(=NCCc1ccccc1)N2 (stereo not given) 22.8%
Cc1ccc(-c2nc3scc(CCNS(=O)(=O)c4ccc(F)c(C)c4)n3n2)cc1 49.9%
O=c1c2ccccc2nc2sc(NS(=O)(=O)c3ccc4c(c3)CCC4)nn12 226%
CC[C@H]1OC(=O)[C@H](C)[C@@H](O[C@H]2C[C@@](C)(OC)[C@@H](O)[C@H](C)O2)[C@H](C)[C@@H](O[C@@H]2O[C@H](C)C[C@H](N(C)C)[C@H]2O)[C@](C)(O)C[C@@H](C)C(=O)[C@H](C)[C@@H](O)[C@]1(C)O 30.9%
CCOc1ccc(CCNC(=O)c2ccc3c(c2)nc2n3CCOC2)cc1OCC 109%
O=C(COCc1cc(-c2cccs2)on1)NCc1ccc(Cl)cc1 259%
Cc1cc(N[S+](=O)([O-])c2ccc(NC(=O)Cc3ccc(Cl)nc3)cc2)no1 20.7%
COc1ccc(NC(=O)c2ccco2)cc1NC(=O)c1ccccc1[N+](=O)[O-] -13.1%
Cc1ccc(OCc2nc3ccccc3n2Cc2ccccc2Cl)cc1 -4.67%
CCCCn1c(-c2ccc(C)cc2)c(C)n2c3c(=O)n(C)c(=O)n(C)c3nc12 -26%
Ic1ccc(Nc2nc(NCCN3CCOCC3)nc(N3CCOCC3)n2)cc1 94.8%
O=C(O)c1ccccc1[N+](=O)[O-] 10.1%
COc1ccc(-c2cc3ccc(O)c(CN4CCOCC4)c3oc2=O)cc1OC -13.7%
Cc1ccc(C)c(N2CCN(Cc3csc(C)c3)CC2)c1 15.4%
CCSc1ncc(Cl)c(C(=O)Nc2c(C(=O)Nc3cccc(C)c3)oc3ccccc23)n1 6.11%
COc1ccc(N2C(=O)NC(NS(=O)(=O)c3ccc(Cl)cc3)(C(F)(F)F)C2=O)cc1 (stereo not given) 4.2%
COc1ccc(C(=O)NCC(=O)OCC(=O)c2cccc3ccccc23)cc1 106%
CCOc1ccccc1NC(=O)CSc1nc2c(oc3ccccc32)c(=O)n1-c1ccc(F)cc1 96.4%
O=C(/C=C/c1ccc(O)cc1)OC[C@H]1O[C@@H](Oc2c(-c3ccc(O)cc3)oc3cc(O)cc(O)c3c2=O)[C@H](O)[C@@H](O)[C@@H]1O 5.52%
Cc1sc2ncn(CC(=O)N3CCN(c4ccccc4)CC3)c(=O)c2c1S(=O)(=O)N1CCC(C)CC1 13.5%
Cc1cc(OC(=O)c2c(C)cc(O)cc2O)cc(O)c1C(=O)O 2.87%
COc1ccc(C2=NN(CCC(=O)NCCc3ccccc3)C(=O)CC2)cc1 54.8%
CC(C)(C)C(=O)NC1(C(F)(F)F)C(=O)Nc2c1c(=O)[nH]c(=O)n2-c1ccccc1 (stereo not given) 8.65%
O=C(CCn1c(=O)c2cccn2c2cccnc21)N1CCN(c2ccccc2F)CC1 79.7%
O=C(NCc1ccccc1)C1(C(F)(F)F)C/C(=C\CCO)CCCO1 (stereo not given) -3.94%
CCCS(=O)(=O)N1CC(=O)N(c2ccc(C)cc2)C(C)(C(=O)NC2CCCCCC2)C1 (stereo not given) 130%
O=C(O)Cc1cc(I)c(Oc2cc(I)c(O)c(I)c2)c(I)c1 -37.1%
O=C(O)c1c(O)c(O)cc2ccccc12 -23.5%
C=Cc1ccc(Cn2c(C)c(CNCc3cccc(Br)c3)c(C(=O)O)c2C)cc1 -1.73%
COC(=O)c1ccc(NC(=O)CC2C(=O)N(c3ccccc3)C(=O)N2Cc2ccco2)cc1 (stereo not given) 188%
CC1CC(C)CN(c2oc(-c3ccc(OCc4ccc(Cl)cc4)cc3)nc2C#N)C1 (stereo not given) 0.0837%
O=C(NCCN1CCCCC1)c1ccc(Cn2c(SCc3ccc(F)cc3)nc3cccnc32)cc1 91.6%
Cc1ccc(Cn2cc(CCC(=O)NC3CCCCC3)c3ccccc32)cc1 117%
Cn1cc(CN(C(=O)Nc2ccc(Cl)c(Cl)c2)C2CCCCC2)c2ccccc21 81.3%
Cc1ccc(NC(=O)NCC2CCN(Cc3cccc(Cl)c3)CC2)cc1Cl 92.1%

Potency, active:
Oc1ccc(-c2nc3ccc(Cl)cn3c2Nc2ccc3c(c2)OCO3)cc1 770 nM
